We go through four compounds from PubChem BioAssay (EPA / NIEHS).

The target of test [1] is Oxysterols receptor LXR-alpha (Homo sapiens) (UniProt Q13133). The test is described as follows: ATG_LXRa_TRANS: Attagene TRANS-FACTORIAL HepG2 Assay for human Liver X Receptor alpha (LXRa) (AID 2282980; active = hit-call score of the fitted dose curve at least 0.9, where 1 is the maximum). Conditions: HepG2 Attagene TRANS reporter, LXRa transactivation. The procedure, abridged:
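HepG2 cells transiently transfected with GAL4-UAS reporter units for chimeric NR-Gal4 proteins, exposed to chemicals for 24 h. Reporter mRNA quantified by RT-PCR and capillary electrophoresis; gain of signal fitted relative to DMSO.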

The target in test [2] is Oxysterols receptor LXR-beta (Homo sapiens) (UniProt P55055). The test is described as follows: ATG_LXRb_TRANS: Attagene TRANS-FACTORIAL HepG2 Assay for human Liver X Receptor beta (LXRb) (AID 2282981; active = hit-call score of the fitted dose curve at least 0.9, where 1 is the maximum). The conditions noted are these: HepG2 Attagene TRANS GAL4-LXRb reporter, mRNA. The procedure, abridged: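 Multiplexed reporter assay, HepG2, 24 h dosing. Fluorescence of labelled RT-PCR products after capillary electrophoresis gives transcript level; positive fitting direction relative to DMSO.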

For test [3], the target named is Hepatocyte nuclear factor 4-alpha (Homo sapiens) (UniProt P41235). Description: ATG_HNF4a_TRANS: Attagene TRANS-FACTORIAL HepG2 Assay for human Hepatocyte Nuclear Factor 4 alpha (HNF4a) (AID 2282982; active = hit-call score of the fitted dose curve at least 0.9, where 1 is the maximum). The conditions noted are these: HepG2 HNF4a transactivation reporter, mRNA readout. The procedure, abridged: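 Endpoint reflects transcriptional activation of a GAL4-UAS reporter by an HNF4a-GAL4 chimera in transfected HepG2 cells, 24 h post-dosing. Fluorescence from RT-PCR products separated by capillary electrophoresis; DMSO baseline.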

Test [4] can be described thus: ATG_M_32_TRANS: Attagene TRANS-FACTORIAL HepG2 Assay for M32 Transcription Factor (Internal Marker) (AID 2282984; active = hit-call score of the fitted dose curve at least 0.9, where 1 is the maximum;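 note: transcript level of a background control reporter unit measured by RT-PCR and capillary electrophoresis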). The conditions noted are these: HepG2 Attagene TRANS M32 internal marker reporter. Put shortly:
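Internal-marker readout from a multiplexed transcription reporter panel. HepG2 cells were transfected with GAL4-UAS reporter units, treated 24 hours, and reporter transcript levels determined by fluorescence after RT-PCR and capillary separation.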

Test [5] deals with Transcriptional activator Myb (Homo sapiens) (UniProt P10242). Description: ATG_Myb_CIS: Attagene CIS-FACTORIAL HepG2 Assay for human Myeloblastosis (Myb) Proto-Oncogene Transcription Factor (AID 2282986). The conditions noted are these: HepG2 Attagene CIS-FACTORIAL Myb reporter transcription; actives raise or lower the signal. The procedure, abridged:
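Multiplexed cis-reporter system in HepG2: transient transfection, 24 h treatment, mRNA readout by RT-PCR and capillary electrophoresis. Both increases and decreases are scored versus DMSO negative control.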

The target of test [6] is Nuclear respiratory factor 1 (Homo sapiens) (UniProt Q16656). Description: ATG_NRF1_CIS: Attagene CIS-FACTORIAL HepG2 Assay for human Nuclear Respiratory Factor 1 (NRF1) Orphan Gene (AID 2282987). Conditions: HepG2 NRF1 cis-element reporter, Attagene multiplex; actives raise or lower the signal. The procedure, abridged: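 Endogenous factor activity was captured via cis-element-driven reporter transcripts in HepG2 cells. Following 24 h chemical treatment, transcripts were quantified by RT-PCR and capillary electrophoresis.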

Test [7] in a line: ATG_NFI_CIS: Attagene CIS-FACTORIAL HepG2 Assay for human Nuclear Factor I (NFI) (AID 2282989). The conditions noted are these: HepG2 cis-regulatory reporter, NFI response element transcription; actives raise or lower the signal. Put shortly: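 Read-out: reporter mRNA via RT-PCR plus capillary electrophoresis with fluorescence detection. Transiently transfected HepG2 (endogenous TF activity on cis promoters), 24 h compound exposure; gain or loss of signal fitted against DMSO.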

The target of test [8] is Myc proto-oncogene protein (Homo sapiens) (UniProt P01106). The test is described as follows: ATG_Myc_CIS: Attagene CIS-FACTORIAL HepG2 Assay for human Myelocytomatosis (Myc) Proto-Oncogene Transcription Factor (AID 2282990). The conditions noted are these: HepG2, Attagene cis-reporter transcription factor activity; actives raise or lower the signal. Put shortly:
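Transiently transfected HepG2 cells bearing cis-promoter reporter units for endogenous transcription factors; 24 h exposure. Reporter mRNA measured by RT-PCR, 6-FAM primer extension, HpaI cut and capillary electrophoresis; bidirectional fit relative to DMSO.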

A short description of test [9]: ATG_NRF2_ARE_CIS: Attagene CIS-FACTORIAL HepG2 Assay for human Nuclear Factor Erythroid 2 Related Factor 2 (NFR2) response to Antioxidant Response Elements (ARE) (AID 2282992). Conditions: HepG2 Attagene ARE/NRF2 reporter, transcription factor activity; actives raise or lower the signal. The procedure, abridged: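 Using transiently transfected HepG2 cells exposed for 24 h, reporter mRNA levels were determined by RT-PCR with fluorescent primer extension and capillary electrophoresis, analysed for gain or loss of signal against DMSO.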

Test [10] can be described thus: ATG_Oct_MLP_CIS: Attagene CIS-FACTORIAL HepG2 Assay for human Octamer-Binding Transcription Factor (Oct) (AID 2282993). Conditions: HepG2 Attagene cis-factorial Oct reporter, mRNA; actives raise or lower the signal. Put shortly: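 Read-out: reporter mRNA via RT-PCR plus capillary electrophoresis of 6-FAM-labelled fragments. Transiently transfected HepG2, 24 h exposure, endogenous TF activity on cis elements. Gain or loss of signal fitted relative to DMSO.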

Test [11] addresses Cellular tumor antigen p53 (Homo sapiens) (UniProt P04637). Description: ATG_p53_CIS: Attagene CIS-FACTORIAL HepG2 Assay for human p53 Transcription Factor (AID 2282994). The conditions noted are these: HepG2 p53 cis-element reporter, Attagene mRNA; actives raise or lower the signal. The procedure, abridged: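 In HepG2 cells, reporter transcription units under cis-regulatory promoters were transiently introduced. Following 24 h treatment, RNA was processed to labelled, digested cDNA fragments read by capillary electrophoresis; fitting was bidirectional versus DMSO.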

Test [12] can be described thus: BSK_3C_TissueFactor: BioMAP Diversity Plus: 3C Assay for Tissue Factor Biomarker Activity (AID 2282997). The conditions noted are these: BioMAP 3C HUVEC, tissue factor biomarker readout; actives raise or lower the signal. Put shortly:
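Tissue Factor measured by ELISA, 24 h after treatment of primary HUVEC in the BioMAP 3C setting.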

Test [13] can be described thus: BSK_3C_uPAR: BioMAP Diversity Plus: 3C Assay for Urokinase-type plasminogen activator receptor (uPAR) Biomarker Activity (AID 2282998). The conditions noted are these: BioMAP 3C HUVEC, uPAR biomarker ELISA; actives raise or lower the signal. Put shortly:
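HUVEC primary cells; 24 h post-dose; uPAR by ELISA; gain or loss of signal fitted bidirectionally vs DMSO baseline.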

Test [14] can be described thus: BSK_3C_VCAM1: BioMAP Diversity Plus: 3C Assay for Vascular cell adhesion molecule 1 (VCAM1) Biomarker Activity (AID 2282999). Conditions: BioMAP 3C HUVEC, VCAM1 ELISA, cytokine-stimulated; actives raise or lower the signal. Put shortly: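 HUVEC primary cells, 24 h compound exposure; VCAM-1 by ELISA; gain/loss of signal fitted bidirectionally vs DMSO baseline.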
The nature of test [15]: ATG_NF_kB_CIS: Attagene CIS-FACTORIAL HepG2 Assay for human Nuclear Factor Kappa B (NF-kB) (AID 2282991). Conditions: HepG2 Attagene cis-factorial NF-kB reporter mRNA; actives raise or lower the signal. The procedure, abridged:
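After 24 h compound incubation, transfected HepG2 cells yield total RNA; reporter cDNA is PCR-amplified, end-labelled with 6-FAM, HpaI-digested and analysed on a genetic analyser. Endogenous factor activity, DMSO-referenced bidirectional fit.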

Test [16] can be described thus: ATG_M_06_TRANS: Attagene TRANS-FACTORIAL HepG2 Assay for M06 Transcription Factor (Internal Marker) (AID 2282983; active = hit-call score of the fitted dose curve at least 0.9, where 1 is the maximum). Conditions: HepG2 Attagene TRANS M06 internal marker reporter. The procedure, abridged: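 mRNA levels of a reporter transcript, quantified as FAM fluorescence on capillary electrophoresis, served as readout. HepG2 cells expressing exogenous GAL4-chimera reporter constructs were exposed for 24 h. Gain of signal over DMSO was evaluated.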

For test [17], the target named is Nuclear receptor subfamily 4 group A member 2 (Homo sapiens) (UniProt P43354). Description: ATG_NURR1_TRANS: Attagene TRANS-FACTORIAL HepG2 Assay for human Nuclear Receptor Related Protein 1 (NURR1) (AID 2282985; active = hit-call score of the fitted dose curve at least 0.9, where 1 is the maximum). Conditions: HepG2 Attagene TRANS reporter, mRNA readout. Put shortly:
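Endpoint: reporter mRNA increase relative to DMSO. HepG2 cells transfected with reporter units, treated 24 h; RNA processed by RT-PCR, labelling, HpaI digestion and capillary electrophoresis.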

The structures appear in SMILES notation. Inconclusive results are not listed. The source made the active and inactive calls. Rule for the calls, unless noted: active = hit-call score of the fitted dose curve at least 0.9, where 1 is the maximum; inactive = score below 0.9.

Chain of Cellular tumor antigen p53 (Homo sapiens) (P04637 whole entry, looked up, the tested form may be a part): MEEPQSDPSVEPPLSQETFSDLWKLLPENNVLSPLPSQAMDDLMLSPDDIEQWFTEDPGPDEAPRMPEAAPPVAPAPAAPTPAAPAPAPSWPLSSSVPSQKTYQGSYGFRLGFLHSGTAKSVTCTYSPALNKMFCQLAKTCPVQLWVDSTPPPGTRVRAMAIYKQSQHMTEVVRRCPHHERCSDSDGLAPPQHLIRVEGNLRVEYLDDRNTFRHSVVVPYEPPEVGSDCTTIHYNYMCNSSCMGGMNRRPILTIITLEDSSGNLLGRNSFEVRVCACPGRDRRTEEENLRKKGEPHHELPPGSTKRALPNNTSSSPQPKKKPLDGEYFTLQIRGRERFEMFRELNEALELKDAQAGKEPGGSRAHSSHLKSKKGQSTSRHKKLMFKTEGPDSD
Chain of Oxysterols receptor LXR-beta (Homo sapiens) (P55055 whole entry, looked up, the tested form may be a part): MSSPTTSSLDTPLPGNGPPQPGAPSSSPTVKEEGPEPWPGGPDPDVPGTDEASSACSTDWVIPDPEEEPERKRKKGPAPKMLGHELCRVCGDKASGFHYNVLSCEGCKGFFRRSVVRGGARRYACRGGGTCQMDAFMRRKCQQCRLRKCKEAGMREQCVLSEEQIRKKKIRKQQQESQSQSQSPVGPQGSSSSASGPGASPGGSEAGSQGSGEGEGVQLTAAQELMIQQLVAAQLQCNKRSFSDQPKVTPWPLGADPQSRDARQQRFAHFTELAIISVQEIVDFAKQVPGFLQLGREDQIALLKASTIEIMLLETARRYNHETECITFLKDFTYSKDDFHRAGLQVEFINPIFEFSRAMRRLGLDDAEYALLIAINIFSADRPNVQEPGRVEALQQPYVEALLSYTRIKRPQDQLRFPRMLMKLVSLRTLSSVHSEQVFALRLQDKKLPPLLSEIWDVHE
Chain of Nuclear respiratory factor 1 (Homo sapiens) (Q16656 whole entry, looked up): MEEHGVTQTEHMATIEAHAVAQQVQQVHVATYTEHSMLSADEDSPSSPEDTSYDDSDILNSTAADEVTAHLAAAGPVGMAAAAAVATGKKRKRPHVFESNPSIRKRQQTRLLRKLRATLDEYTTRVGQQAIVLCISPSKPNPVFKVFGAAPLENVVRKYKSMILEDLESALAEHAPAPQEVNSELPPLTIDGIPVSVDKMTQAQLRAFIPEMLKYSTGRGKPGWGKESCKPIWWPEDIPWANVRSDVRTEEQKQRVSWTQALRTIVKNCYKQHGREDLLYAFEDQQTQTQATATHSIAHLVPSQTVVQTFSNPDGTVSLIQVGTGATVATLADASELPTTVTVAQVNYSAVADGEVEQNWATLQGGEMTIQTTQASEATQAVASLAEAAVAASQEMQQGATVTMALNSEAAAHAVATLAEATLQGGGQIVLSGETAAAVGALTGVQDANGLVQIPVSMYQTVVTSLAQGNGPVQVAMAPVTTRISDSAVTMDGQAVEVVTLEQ
Chain of Transcriptional activator Myb (Homo sapiens) (P10242 whole entry, looked up): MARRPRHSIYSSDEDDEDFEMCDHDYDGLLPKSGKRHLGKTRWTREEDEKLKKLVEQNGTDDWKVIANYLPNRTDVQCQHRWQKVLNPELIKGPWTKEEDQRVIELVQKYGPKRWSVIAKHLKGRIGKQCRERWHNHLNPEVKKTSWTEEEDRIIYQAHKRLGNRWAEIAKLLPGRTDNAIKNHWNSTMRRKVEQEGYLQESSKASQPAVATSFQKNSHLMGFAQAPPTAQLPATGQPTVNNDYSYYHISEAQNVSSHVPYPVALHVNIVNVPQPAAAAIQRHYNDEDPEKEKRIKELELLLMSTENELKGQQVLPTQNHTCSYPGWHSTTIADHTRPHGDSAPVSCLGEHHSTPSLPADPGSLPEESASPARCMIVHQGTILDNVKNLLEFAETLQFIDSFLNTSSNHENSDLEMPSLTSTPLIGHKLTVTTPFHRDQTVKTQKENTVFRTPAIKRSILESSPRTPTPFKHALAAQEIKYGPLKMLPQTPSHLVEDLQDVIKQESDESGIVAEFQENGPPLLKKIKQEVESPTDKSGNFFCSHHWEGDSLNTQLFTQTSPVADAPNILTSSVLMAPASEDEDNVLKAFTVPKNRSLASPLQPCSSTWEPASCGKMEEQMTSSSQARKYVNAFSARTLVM
Chain of Nuclear receptor subfamily 4 group A member 2 (Homo sapiens) (P43354 whole entry, looked up): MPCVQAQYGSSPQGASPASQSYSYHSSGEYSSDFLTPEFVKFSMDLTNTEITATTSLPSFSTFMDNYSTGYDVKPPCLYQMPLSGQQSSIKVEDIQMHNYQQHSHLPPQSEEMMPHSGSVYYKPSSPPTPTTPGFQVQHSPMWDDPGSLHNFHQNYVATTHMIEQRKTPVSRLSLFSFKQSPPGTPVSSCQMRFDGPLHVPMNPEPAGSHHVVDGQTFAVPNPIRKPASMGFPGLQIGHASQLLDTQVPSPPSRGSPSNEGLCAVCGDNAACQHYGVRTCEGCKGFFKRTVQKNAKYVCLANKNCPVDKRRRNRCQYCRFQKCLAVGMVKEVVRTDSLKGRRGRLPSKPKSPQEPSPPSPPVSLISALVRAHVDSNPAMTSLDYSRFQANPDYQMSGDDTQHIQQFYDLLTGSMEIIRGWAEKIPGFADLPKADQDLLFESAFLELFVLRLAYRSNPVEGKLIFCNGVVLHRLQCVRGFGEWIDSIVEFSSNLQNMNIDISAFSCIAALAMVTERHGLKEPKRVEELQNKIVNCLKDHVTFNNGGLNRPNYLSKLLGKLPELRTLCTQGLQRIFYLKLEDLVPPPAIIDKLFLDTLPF
Chain of Myc proto-oncogene protein (Homo sapiens) (P01106 whole entry, looked up): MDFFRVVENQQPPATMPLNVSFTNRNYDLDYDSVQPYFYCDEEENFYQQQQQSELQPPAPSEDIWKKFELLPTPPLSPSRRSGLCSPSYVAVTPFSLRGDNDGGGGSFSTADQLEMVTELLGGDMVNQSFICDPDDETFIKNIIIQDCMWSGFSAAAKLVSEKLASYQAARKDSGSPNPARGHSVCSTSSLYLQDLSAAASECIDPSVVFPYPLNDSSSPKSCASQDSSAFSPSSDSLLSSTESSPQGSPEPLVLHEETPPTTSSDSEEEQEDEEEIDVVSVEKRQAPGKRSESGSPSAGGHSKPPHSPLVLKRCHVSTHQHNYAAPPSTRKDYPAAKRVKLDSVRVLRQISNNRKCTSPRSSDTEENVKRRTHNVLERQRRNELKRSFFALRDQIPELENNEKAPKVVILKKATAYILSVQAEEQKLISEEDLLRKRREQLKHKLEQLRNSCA
Chain of Oxysterols receptor LXR-alpha (Homo sapiens) (Q13133 whole entry, looked up, the tested form may be a part): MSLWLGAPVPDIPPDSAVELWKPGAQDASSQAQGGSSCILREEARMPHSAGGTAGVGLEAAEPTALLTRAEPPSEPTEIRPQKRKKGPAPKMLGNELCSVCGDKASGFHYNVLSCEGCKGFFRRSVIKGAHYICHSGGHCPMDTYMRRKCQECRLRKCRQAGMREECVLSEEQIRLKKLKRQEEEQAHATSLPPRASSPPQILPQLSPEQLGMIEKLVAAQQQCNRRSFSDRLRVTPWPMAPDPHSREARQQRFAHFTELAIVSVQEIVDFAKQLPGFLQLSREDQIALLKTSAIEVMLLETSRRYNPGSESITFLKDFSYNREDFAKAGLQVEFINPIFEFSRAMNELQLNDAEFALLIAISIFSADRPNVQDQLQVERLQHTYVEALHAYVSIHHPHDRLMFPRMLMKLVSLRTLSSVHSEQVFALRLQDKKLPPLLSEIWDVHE
Chain of Hepatocyte nuclear factor 4-alpha (Homo sapiens) (P41235 whole entry, looked up, the tested form may be a part): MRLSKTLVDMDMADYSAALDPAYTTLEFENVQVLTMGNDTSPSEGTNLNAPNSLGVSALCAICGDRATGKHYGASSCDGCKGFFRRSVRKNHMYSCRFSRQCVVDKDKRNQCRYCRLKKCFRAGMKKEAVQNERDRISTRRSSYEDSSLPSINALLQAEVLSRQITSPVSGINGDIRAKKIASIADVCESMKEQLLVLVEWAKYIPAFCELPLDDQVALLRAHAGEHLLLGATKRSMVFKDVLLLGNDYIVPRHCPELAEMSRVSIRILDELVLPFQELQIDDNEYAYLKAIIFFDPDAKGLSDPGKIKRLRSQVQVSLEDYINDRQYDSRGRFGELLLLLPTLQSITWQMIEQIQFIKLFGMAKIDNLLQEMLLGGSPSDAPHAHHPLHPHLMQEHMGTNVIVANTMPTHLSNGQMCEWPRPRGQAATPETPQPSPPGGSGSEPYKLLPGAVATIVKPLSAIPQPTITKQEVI

A word on the AC50: it is the concentration at which the activity in the assay is half-maximal. Consider `CC[C@H](C)[C@H]1O[C@]2(C=C[C@@H]1C)C[C@@H]1C[C@@H](C/C=C(\C)[C@@H](O[C@H]3C[C@H](OC)[C@@H](O[C@H]4C[C@H](OC)[C@@H](NC)[C@H](C)O4)[C@H](C)O3)[C@@H](C)/C=C/C=C3\CO[C@@H]4[C@H](O)C(C)=C[C@@H](C(=O)O1)[C@]34O)O2`, for which the result in test [1], in test [2], in test [3], in [4], in test [5] and in [6] was inactive. Also, the call in test [7], in test [8], in [9], in test [10], in test [11] and in test [12] was inactive. Moreover, the AC50 is 1.93 µM (active) in [13] and 6.56 µM (active) in test [14].
Regarding `CN(C)C(=O)Nc1cccc(C(F)(F)F)c1`, the call in test [2], in test [4], in test [5], in test [6], in test [7] and in test [15] was inactive. The call in [10], in [11], in test [12], in [13] and in test [14] was inactive.
`O=c1ccc(=O)[nH][nH]1`: the result in test [1], in test [2], in [3], in test [16], in [4] and in [17] was inactive. Further, the call in [5], in test [6], in test [7], in [8], in test [15] and in [9] was inactive. Besides, the compound was called inactive in test [10], in test [11], in test [12], in test [13] and in [14].
For `CCOP(=O)(OCC)Oc1cc(C)nc(C(C)C)n1`, the call in test [16], in test [4], in test [17], in test [5], in test [6] and in [7] was inactive. For the same compound, the compound was classed as inactive in test [9], in test [10], in test [11], in [12], in test [13] and in test [14].
